Active and inactive are the calls of the source. Rule for the calls: active = hit-call score of the fitted dose curve at least 0.9, where 1 is the maximum; inactive = score below 0.9.
Experiments:
Details in all cases: mRNA level, 48 h; actives raise or lower the signal
[1] = read-out: matrix metalloproteinase-10 (MMP10), MMP10 (gene 4319); experiment: LTEA_HepaRG_MMP10: Life Technologies and Expression Analysis (LTEA) Assay for matrix metalloproteinase-10 (MMP10) using HepaRG (AID 2283517)
In short: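 In differentiated HepaRG cultures kept in 0.5% DMSO, test chemicals act for 48 h over an eight-point range with a top dose of 100 uM. Expression is then quantified by TaqMan RT-PCR against ACTB, GAPDH and POLR2A.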

MYC, MYC (gene 4609) = experiment: LTEA_HepaRG_MYC: Life Technologies and Expression Analysis (LTEA) Assay for MYC using HepaRG (AID 2283518)
In short: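 Expression changes were scored by TaqMan qRT-PCR with ACTB, GAPDH and POLR2A normalization. Cultures in serum-free induction medium received duplicate 8-point concentration series, highest 100 uM, for 48 h; DMSO (0.5%) served as baseline.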

[2] = read-out: matrix metalloproteinase-3 (MMP3), MMP3 (gene 4314); experiment: LTEA_HepaRG_MMP3: Life Technologies and Expression Analysis (LTEA) Assay for matrix metalloproteinase-3 (MMP3) using HepaRG (AID 2283519)
In short: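 Human liver HepaRG cultures received chemicals (top concentration 100 uM, 0.5% DMSO) for 48 h in duplicate. MMP3 mRNA induction or loss was then assessed via TaqMan qRT-PCR with housekeeping-gene normalisation.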

[3] = read-out: Paternally Expressed 10 (PEG10), PEG10 (gene 23089); experiment: LTEA_HepaRG_PEG10: Life Technologies and Expression Analysis (LTEA) Assay for Paternally Expressed 10 (PEG10) using HepaRG (AID 2283520);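 for AC50: differentiated HepaRG human liver cells in serum-free induction medium with 0.5% DMSO; PEG10 transcript by qRT-PCR normalised to ACTB GAPDH and POLR2A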
In short: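 qRT-PCR read-out: PEG10 mRNA normalised to three housekeeping genes, fitted bidirectionally against 0.5% DMSO vehicle. HepaRG cells received test chemicals for 48 h in serum-free induction medium, 8 points, top 100 uM, half-log steps.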

[4] = read-out: Protein phosphatase 2A (PPP2R4), PTPA (gene 5524); experiment: LTEA_HepaRG_PPP2R4: Life Technologies and Expression Analysis (LTEA) Assay for Protein phosphatase 2A (PPP2R4) using HepaRG (AID 2283522)
In short: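 HepaRG, 48 h exposure, 8-pt half-log series from 100 uM, 0.5% DMSO vehicle, duplicates. Readout: PPP2R4 mRNA, Fluidigm qRT-PCR, housekeeping-normalized. Bidirectional curve fit vs DMSO baseline.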

[5] = read-out: Phosphatase and tensin (PTEN), PTEN (gene 5728); experiment: LTEA_HepaRG_PTEN: Life Technologies and Expression Analysis (LTEA) Assay for Phosphatase and tensin (PTEN) using HepaRG (AID 2283523)
In short: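 Expression of PTEN is quantified in the human liver line HepaRG following two days of dosing (top concentration 100 uM, half-log dilutions, 0.5% DMSO). Values derive from bidirectional curve fitting relative to DMSO controls.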

[6] = read-out: solute carrier (SLC22A1), SLC22A1 (gene 6580); experiment: LTEA_HepaRG_SLC22A1: Life Technologies and Expression Analysis (LTEA) Assay for solute carrier (SLC22A1) using HepaRG (AID 2283524);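 for AC50: differentiated human HepaRG liver cells in serum-free induction medium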
In short: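 Transcript induction or suppression of SLC22A1 in human HepaRG cultures is scored after 48 h chemical treatment, with DMSO (0.5%) as baseline for bidirectional fitting. Concentrations span eight half-log points topping at 100 uM.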

[7] = read-out: Pyruvate Dehydrogenase Kinase 4 (PDK4), PDK4 (gene 5166); experiment: LTEA_HepaRG_PDK4: Life Technologies and Expression Analysis (LTEA) Assay for Pyruvate Dehydrogenase Kinase 4 (PDK4) using HepaRG (AID 2283525)
In short: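 Eight-point, half-log concentration series (max 100 uM, 0.5% DMSO) applied to differentiated HepaRG cells for 48 h in duplicate. Endpoint: PDK4 mRNA induction or repression by qRT-PCR against DMSO baseline.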

[8] = read-out: NAD(P)H dehydrogenase [quinone] 1 (NQO1), NQO1 (gene 1728); experiment: LTEA_HepaRG_NQO1: Life Technologies and Expression Analysis (LTEA) Assay for NAD(P)H dehydrogenase [quinone] 1 (NQO1) using HepaRG (AID 2283526)
In short: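 qRT-PCR read-out (Fluidigm TaqMan), normalized to three housekeeping genes, after 48 h chemical exposure of HepaRG cells. Concentrations: eight points, top 100 uM, half-log steps, 0.5% DMSO vehicle. Gain or loss of signal fitted relative to DMSO.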

[9] = read-out: Nuclear factor erythroid 2-related factor 2 (Homo sapiens) (UniProt Q16236); experiment: LTEA_HepaRG_NFE2L2: Life Technologies and Expression Analysis (LTEA) Assay for Nuclear factor erythroid 2-related factor 2 (NFE2L2) Transcription Factor using HepaRG (AID 2283527)
In short: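 Human liver HepaRG line treated in duplicate for 48 h with an eight-point series topping at 100 uM. Gene expression of NFE2L2 by qRT-PCR, bidirectionally fitted against the vehicle control.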

[10] = read-out: succinate dehydrogenase complex iron sulfur subunit B (SDHB), SDHB (gene 6390); experiment: LTEA_HepaRG_SDHB: Life Technologies and Expression Analysis (LTEA) Assay for succinate dehydrogenase complex iron sulfur subunit B (SDHB) using HepaRG (AID 2283528)
In short: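 SDHB transcript level read by TaqMan qRT-PCR, housekeeping-normalised (ACTB, GAPDH, POLR2A), after 48 h chemical treatment of plated HepaRG cells; eight concentrations top 100 uM, half-log steps, 0.5% DMSO, duplicates; fitted both directions against DMSO.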

[11] = read-out: Signal transducer and activator of transcription 3 (Homo sapiens) (UniProt P40763); experiment: LTEA_HepaRG_STAT3: Life Technologies and Expression Analysis (LTEA) Assay for Signal transducer and activator of transcription (STAT3) using HepaRG (AID 2283529)
In short: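 In this transcriptional endpoint, HepaRG cultures receive test chemicals at up to 100 uM for 48 h, tested in duplicate. STAT3 mRNA is normalized to ACTB, GAPDH and POLR2A.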

[12] = read-out: solute carrier (SLCO1B1), SLCO1B1 (gene 10599); experiment: LTEA_HepaRG_SLCO1B1: Life Technologies and Expression Analysis (LTEA) Assay for solute carrier (SLCO1B1) using HepaRG (AID 2283530)
In short: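 Human HepaRG cultures treated for 48 h with an eight-concentration half-log series topping at 100 uM; SLCO1B1 measured by qRT-PCR and fitted bidirectionally relative to DMSO.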

[13] = read-out: sulfotransferase 2A1 (SULT2A1), SULT2A1 (gene 6822); experiment: LTEA_HepaRG_SULT2A1: Life Technologies and Expression Analysis (LTEA) Assay for sulfotransferase 2A1 (SULT2A1) using HepaRG (AID 2283531)
In short: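 Gene-expression endpoint in a human liver cell line: SULT2A1 mRNA change after 48 h chemical treatment, curves fitted in both directions relative to 0.5% DMSO vehicle. Concentrations spanned eight half-log steps from 100 uM.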

[14] = read-out: Transforming Growth Factor (TGFA), TGFA (gene 7039); experiment: LTEA_HepaRG_TGFA: Life Technologies and Expression Analysis (LTEA) Assay for Transforming Growth Factor (TGFA) using HepaRG (AID 2283532)
In short: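 Gene expression of TGFA was quantified by qRT-PCR after human HepaRG cells were treated for 48 h with test chemicals (eight concentrations, highest 100 uM, 0.5% DMSO). Activity in either direction was fitted relative to DMSO.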

[15] = read-out: Transforming Growth Factor (TGFB1), TGFB1 (gene 7040); experiment: LTEA_HepaRG_TGFB1: Life Technologies and Expression Analysis (LTEA) Assay for Transforming Growth Factor (TGFB1) Transporter using HepaRG (AID 2283533)
In short: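 Eight-point concentration-response (max 100 uM, half-log) in HepaRG under serum-free induction conditions, 48 h. TGFB1 mRNA by qRT-PCR, housekeeping-normalized.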

TIMP1, TIMP1 (gene 7076) = experiment: LTEA_HepaRG_TIMP1: Life Technologies and Expression Analysis (LTEA) Assay for TIMP1 using HepaRG (AID 2283534);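 note: TaqMan qRT-PCR signal normalized to ACTB GAPDH and POLR2A housekeeping genes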
In short: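 TIMP1 induction or repression in HepaRG cells after 48 h chemical exposure (eight concentrations, highest 100 uM), assessed by normalized qRT-PCR with bidirectional fitting to DMSO controls.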

[16] = read-out: Tumor necrosis factor receptor 1 (TNFRSF1A), TNFRSF1A (gene 7132); experiment: LTEA_HepaRG_TNFRSF1A: Life Technologies and Expression Analysis (LTEA) Assay for Tumor necrosis factor receptor 1 (TNFRSF1A) using HepaRG (AID 2283535)
In short: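 Assay uses 48 h chemical treatment of differentiated HepaRG monolayers, tested in duplicate at eight concentrations from 100 uM downward in 0.5% DMSO. mRNA is normalized to ACTB, GAPDH and POLR2A, with induction or suppression fitted relative to vehicle.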

[17] = read-out: Thyroid Hormone Responsive (THRSP), THRSP (gene 7069); experiment: LTEA_HepaRG_THRSP: Life Technologies and Expression Analysis (LTEA) Assay for Thyroid Hormone Responsive (THRSP) using HepaRG (AID 2283536)
In short: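 Cell model: human HepaRG, approx. 100,000 cells/well, 0.5% DMSO vehicle. Exposure lasts 48 h; phenobarbital 1 mM serves as induction positive control. Gene expression is measured by qRT-PCR against three endogenous control genes.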

[18] = read-out: Nuclear factor NF-kappa-B p105 subunit (Homo sapiens) (UniProt P19838); experiment: LTEA_HepaRG_NFKB1: Life Technologies and Expression Analysis (LTEA) Assay for Nuclear Factor Kappa B Subunit 1 (NFKB1) using HepaRG (AID 2283521);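 note: differentiated human HepaRG liver cells in serum-free induction medium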
In short: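 NFKB1 transcript was measured by TaqMan qRT-PCR on Fluidigm arrays, normalised to three housekeeping genes and fitted in both directions against 0.5% DMSO. HepaRG cells were dosed in duplicate for 48 h in serum-free induction medium, eight half-log steps from 100 uM.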

Measured: AC50

Chain of Signal transducer and activator of transcription 3 (Homo sapiens) (P40763 whole entry, looked up): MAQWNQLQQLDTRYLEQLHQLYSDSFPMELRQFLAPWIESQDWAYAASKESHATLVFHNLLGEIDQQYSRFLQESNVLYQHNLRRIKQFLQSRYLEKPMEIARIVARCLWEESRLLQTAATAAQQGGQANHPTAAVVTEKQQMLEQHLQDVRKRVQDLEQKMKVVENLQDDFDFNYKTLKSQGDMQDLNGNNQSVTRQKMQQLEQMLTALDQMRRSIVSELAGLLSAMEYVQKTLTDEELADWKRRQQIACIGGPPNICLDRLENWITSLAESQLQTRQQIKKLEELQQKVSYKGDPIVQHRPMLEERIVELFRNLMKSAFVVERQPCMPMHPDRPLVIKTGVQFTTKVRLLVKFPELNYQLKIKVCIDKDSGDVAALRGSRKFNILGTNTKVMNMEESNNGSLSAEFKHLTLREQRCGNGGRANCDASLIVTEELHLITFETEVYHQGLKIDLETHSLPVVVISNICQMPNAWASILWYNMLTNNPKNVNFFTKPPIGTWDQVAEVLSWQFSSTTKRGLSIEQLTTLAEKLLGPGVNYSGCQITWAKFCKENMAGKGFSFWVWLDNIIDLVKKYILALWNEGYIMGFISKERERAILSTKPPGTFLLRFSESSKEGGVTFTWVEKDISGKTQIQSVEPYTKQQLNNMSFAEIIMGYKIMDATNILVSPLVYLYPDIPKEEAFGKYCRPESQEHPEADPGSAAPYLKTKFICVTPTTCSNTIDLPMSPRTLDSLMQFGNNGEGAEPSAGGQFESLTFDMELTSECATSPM
Chain of Nuclear factor erythroid 2-related factor 2 (Homo sapiens) (Q16236 whole entry, looked up): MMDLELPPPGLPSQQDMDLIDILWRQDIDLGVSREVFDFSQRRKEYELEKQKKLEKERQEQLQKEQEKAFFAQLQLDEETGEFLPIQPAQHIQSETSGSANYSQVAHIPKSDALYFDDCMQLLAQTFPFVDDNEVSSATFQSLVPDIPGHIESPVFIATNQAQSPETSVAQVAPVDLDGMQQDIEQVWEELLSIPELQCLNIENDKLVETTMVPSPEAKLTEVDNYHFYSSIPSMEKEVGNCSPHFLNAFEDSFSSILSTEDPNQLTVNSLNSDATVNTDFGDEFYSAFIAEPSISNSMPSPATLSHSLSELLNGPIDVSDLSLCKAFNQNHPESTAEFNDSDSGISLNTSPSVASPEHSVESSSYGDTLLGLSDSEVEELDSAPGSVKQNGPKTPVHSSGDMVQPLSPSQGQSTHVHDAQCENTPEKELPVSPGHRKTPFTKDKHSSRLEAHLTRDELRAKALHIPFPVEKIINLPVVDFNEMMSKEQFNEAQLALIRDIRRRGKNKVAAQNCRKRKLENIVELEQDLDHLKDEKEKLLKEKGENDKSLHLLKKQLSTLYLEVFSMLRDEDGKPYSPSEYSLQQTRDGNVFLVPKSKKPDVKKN
Chain of Nuclear factor NF-kappa-B p105 subunit (Homo sapiens) (P19838 whole entry, looked up): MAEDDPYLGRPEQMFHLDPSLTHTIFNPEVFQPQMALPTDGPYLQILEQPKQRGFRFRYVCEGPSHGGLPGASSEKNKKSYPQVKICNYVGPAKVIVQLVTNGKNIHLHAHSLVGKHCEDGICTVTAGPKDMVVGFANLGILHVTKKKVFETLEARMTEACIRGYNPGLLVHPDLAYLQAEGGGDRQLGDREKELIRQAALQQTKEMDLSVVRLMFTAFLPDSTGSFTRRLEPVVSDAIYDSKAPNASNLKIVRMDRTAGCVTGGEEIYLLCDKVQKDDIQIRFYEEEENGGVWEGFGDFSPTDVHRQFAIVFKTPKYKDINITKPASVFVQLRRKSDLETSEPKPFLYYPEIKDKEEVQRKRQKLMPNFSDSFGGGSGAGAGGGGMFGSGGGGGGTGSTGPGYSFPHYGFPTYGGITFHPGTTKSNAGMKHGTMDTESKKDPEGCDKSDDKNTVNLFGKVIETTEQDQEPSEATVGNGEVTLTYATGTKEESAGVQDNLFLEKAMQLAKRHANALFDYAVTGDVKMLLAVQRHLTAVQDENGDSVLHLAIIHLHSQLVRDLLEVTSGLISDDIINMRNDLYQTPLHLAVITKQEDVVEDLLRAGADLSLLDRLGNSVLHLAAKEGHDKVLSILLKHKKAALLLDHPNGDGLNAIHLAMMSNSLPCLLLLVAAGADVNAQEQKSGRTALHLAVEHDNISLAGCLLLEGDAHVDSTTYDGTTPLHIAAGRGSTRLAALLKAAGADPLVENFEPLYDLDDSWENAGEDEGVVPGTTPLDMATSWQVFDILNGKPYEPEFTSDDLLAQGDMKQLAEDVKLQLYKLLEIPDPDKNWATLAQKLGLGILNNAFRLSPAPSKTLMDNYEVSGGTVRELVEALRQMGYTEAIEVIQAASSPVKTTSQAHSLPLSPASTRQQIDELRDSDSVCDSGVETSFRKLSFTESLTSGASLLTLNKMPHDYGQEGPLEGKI

CC(C)=CCCC(C)=CC=O
not listed: [18]
inactive: all other assays above

CCCCCCc1ccc(O)cc1O
active: [7] 66.4 µM
not listed: [4] | [18]
inactive: all other assays above

Cc1ccc(C)c(O)c1
not listed: [18]
inactive: all other assays above

Cn1c(=O)c2c(ncn2C)n(C)c1=O
not listed: [18]
inactive: all other assays above

CCC(C)(C)C(=O)O[C@H]1C[C@@H](C)C=C2C=C[C@H](C)[C@H](CC[C@@H]3C[C@@H](O)CC(=O)O3)[C@H]21
active: [17] 25.4 µM
not listed: [4] | [18]
inactive: all other assays above

Cc1ccc(N)cc1O
active: [17] 25.2 µM
not listed: [18]
inactive: all other assays above

O=P(OC(CCl)CCl)(OC(CCl)CCl)OC(CCl)CCl
active: MYC, MYC (gene 4609) 82.9 µM | [2] 23.3 µM | [3] 12.7 µM | [4] 85.3 µM | [6] 75.2 µM | [9] 83 µM | [10] 85 µM | [12] 50 µM | [13] 79.1 µM | [14] 83.3 µM | [15] 62.9 µM | [16] 0.231 µM | [17] 94.4 µM
inactive: [1] | [5] | [7] | [8] | [11] | TIMP1, TIMP1 (gene 7076)

CCCCCCCCCCCCCCCO
not listed: [4] | [12]
inactive: all other assays above

Cc1[nH]cnc1C[C@H]1CCc2c(C)c3ccccc3n2C1=O
inactive: [8] | [11] | [14] | [15] | TIMP1, TIMP1 (gene 7076) | [17]
active: [1] 70.1 µM | MYC, MYC (gene 4609) 31.4 µM | [2] 77.3 µM | [3] 20.8 µM | [5] 79.3 µM | [6] 29 µM | [7] 68.3 µM | [9] 44.5 µM | [10] 81.5 µM | [12] 21.5 µM | [13] 63.6 µM | [16] 63.7 µM

CCCCCCCCO
not listed: [18]
inactive: all other assays above

CC(=O)OC[C@H]1O[C@@](COC(C)=O)(O[C@H]2O[C@H](COC(C)=O)[C@@H](OC(C)=O)[C@H](OC(C)=O)[C@H]2OC(C)=O)[C@@H](OC(C)=O)[C@@H]1OC(C)=O
not listed: [18]
inactive: all other assays above

CC(C)CCCCCCOC(=O)c1ccc(C(=O)OCCCCCCC(C)C)c(C(=O)OCCCCCCC(C)C)c1
not listed: [4] | [18]
inactive: all other assays above

CCCC(=O)OCC
not listed: [4] | [18]
inactive: all other assays above

Cc1ccc(S(=O)(=O)O)cc1C
not listed: [4] | [18]
inactive: all other assays above

COC(=O)CC(=O)OC
active: [3] 50 µM
not listed: [4] | [18]
inactive: all other assays above

O=C(O)CC(O)C(=O)O (configuration not stated)
not listed: [18]
inactive: all other assays above

CN(C)c1ccc(N=NS(=O)(=O)O)cc1
active: [6] 20.5 µM | [11] 0.717 µM | [16] 12.3 µM | [17] 11.1 µM
not listed: [18]
inactive: all other assays above

CC(C)=CCC/C(C)=C\CO
not listed: [4] | [8]
inactive: all other assays above

CCCCC(CC)COC(=O)CCCCCCCCC(=O)OCC(CC)CCCC (configuration not stated)
not listed: [18]
inactive: all other assays above

— PubChem BioAssay (EPA / NIEHS)
